NTMT1 inhibitor: blocks human N-terminal methyltransferase 1 activity. NTMT1 MTase-Glo SAH luminescence, purified enzyme. Potency, µM (top dose mostly 114 µM), actives largely listed as inhibitors. 2.5% of 59,000 active; also: nearly all actives have a fitted effect of over 65% in size
Target sequence (Q9BV86 whole entry, looked up): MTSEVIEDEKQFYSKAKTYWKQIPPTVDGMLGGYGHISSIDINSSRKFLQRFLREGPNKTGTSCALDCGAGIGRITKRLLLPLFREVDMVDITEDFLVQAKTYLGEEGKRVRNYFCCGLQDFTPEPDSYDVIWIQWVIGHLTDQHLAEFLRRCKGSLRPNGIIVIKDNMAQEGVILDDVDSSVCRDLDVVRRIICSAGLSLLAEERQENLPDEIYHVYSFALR
HTT prom inh: inhibitors of huntingtin promoter activity. AID 1508623. Potency, µM (titrated, usually from 57.5 µM), hits mostly inhibitors. HEK293 HTT promoter firefly luciferase reporter, 24 h. 0.93% of 48,000 active; also: nearly all actives have a fitted effect of over 50% in size
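Luminescence was read after Dual-Glo reagent and a 10 min room-temperature incubation. Values were normalized to vehicle (0% activity) and zero RLU (-100% activity). Reporter HEK293 cells had been exposed to compounds (up to 57.5 uM final) for 24 h.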
HTT-AS promoter: HTT-AS promoter activation; HEK293 HTT-AS promoter firefly luciferase reporter, 24 h; response scale: percent change from vehicle, -100% = no light; AID 1508624; Potency, µM (top dose mostly 57.5 µM), actives largely listed as activators; 0.24% of 48,000 active; also: nearly all actives have a fitted effect of over 55% in size
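Firefly luciferase signal from promoter-reporter HEK293 cells was scaled between vehicle (0%) and zero RLU (-100%). Compounds were tested at final concentrations of up to 57.5 uM over 24 h at 37 degrees C. PTC124 at 50 uM final served as control inhibitor.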
SKOV3 invasion: blocks SKOV3ip1 adhesion and invasion in omental model; SKOV3ip1-GFP adhesion/invasion on 3D omental model, fluorescence; Potency, µM (top dose mostly 45.8 µM), usual class: inhibitors; 0.1% of 46,000 active; also: nearly all actives have a fitted effect of over 65% in size
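Adhesion/invasion was scored as fixed GFP-labeled SKOV3ip1 cell counts (488/509 nm), normalized to DMSO and tomatine controls. Cancer cells in serum-free medium, with four compound doses (0.36-46 umol/L), sat 2 hr at RT then 16 hr at 37 C on a 48 hr fibroblast/mesothelial/ECM culture.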
GPR32 ag: GPR32 (DRV1) agonism, beta-arrestin recruitment | AID 1346428 | 2.5% of 48,000 active | activation, % at 76.9 µM | CHO-K1 GPR32 beta-arrestin PathHunter luminescence, 90 min; zero percent set by DMSO-only wells | O75388;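 active = activation of at least 60% and not above a set upper limit, about 1 call in 100 departs from these limits; inconclusive = activation of 40% to 60%, or above that upper limit; inactive = activation under 40%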
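Readings come from a cell-based beta-arrestin complementation format: CHO-K1 GPR32 stable cells (2,500/well) treated 90 min with compounds, then beta-Gal substrate added for 1 h before chemiluminescence imaging.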
Sfp qHTS opt: Sfp PPTase inhibition, chemistry optimization; shares compounds with NTMT1 inhibitor; purified Sfp PPTase enzyme activity, qHTS; Potency, µM (doses to about 114 µM), most hits filed as inhibitors; 78% of 230 active; AID 540350
HM489 growth: reduces growth of B. subtilis HM489 strain; shares compounds with NTMT1 inhibitor; B. subtilis HM489 (acpS-) growth, BacTiter-Glo, 5 h; Potency, µM (titrated, usually from 114 µM), actives largely listed as inhibitors; 50% of 220 active; AID 540353
Sfp PPTase gel: Sfp PPTase inhibition, gel-based detection; AID 540355; purified Sfp PPTase, gel-based product detection; shares compounds with NTMT1 inhibitor; Potency, µM (highest dose often 250 µM), actives largely listed as inhibitors; 54% of 220 active
Sfp inh gel: Sfp phosphopantetheinyl transferase inhibition, gel detection. shares compounds with NTMT1 inhibitor. purified Sfp PPTase, gel-based product detection. Potency, µM (titrated, usually from 250 µM), most hits filed as inhibitors. 90% of 45 active
Sfp SAR2: inhibits B. subtilis Sfp PPTase in second SAR round. 87% of 230 active. Potency, µM (doses to about 57.1 µM), most hits filed as inhibitors. purified Sfp enzyme, PPTase activity, qHTS. shares compounds with NTMT1 inhibitor
hGST A1-1 inh: hGST A1-1 enzyme inhibition, Sfp SAR counter-screen; 55 tested, under 10 active; shares compounds with NTMT1 inhibitor; AID 602391; hGST A1-1 enzyme activity counter-screen, qHTS; Potency, µM (top dose mostly 114 µM), actives largely listed as inhibitors
USP2a K63: USP2a inhibition confirmed on K63 diubiquitin. shares compounds with NTMT1 inhibitor. USP2 cleavage of DiUb K63-3IQF, fluorescence kinetic. Potency, µM (highest dose often 57.5 µM), most hits filed as inhibitors. AID 652172. 80% of 30 active
Casp6 counter: selectivity of USP2a inhibitors: human caspase-6 inhibition. 30 tested, under 10 active. Caspase 6 enzyme, Caspase-Glo 6 luminescence. shares compounds with NTMT1 inhibitor. AID 652277. activity change, negative = inhibition, % at 46.1 µM
Target sequence (P55212 whole entry, looked up): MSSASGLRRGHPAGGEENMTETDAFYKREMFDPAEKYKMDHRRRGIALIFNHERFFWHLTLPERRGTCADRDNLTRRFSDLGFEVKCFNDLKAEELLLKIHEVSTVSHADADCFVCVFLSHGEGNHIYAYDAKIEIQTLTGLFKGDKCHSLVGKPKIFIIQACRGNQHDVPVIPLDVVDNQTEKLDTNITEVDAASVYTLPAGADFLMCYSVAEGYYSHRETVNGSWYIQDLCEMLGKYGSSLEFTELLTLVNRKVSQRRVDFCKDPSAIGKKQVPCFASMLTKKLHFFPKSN
HSD17B4 inh: counter-screen for HPGD inhibitors: human HSD17B4 inhibition | shares compounds with NTMT1 inhibitor | purified HSD17B4, estradiol/NAD+, NADH fluorescence | Potency, µM (series often up to 57.1 µM), usual class: inhibitors | 10% of 230 active
ALDH1A1 inh: inhibits human ALDH1A1, off-target for HPGD inhibitors | shares compounds with NTMT1 inhibitor | recombinant ALDH1A1, NADH fluorescence, propionaldehyde/NAD+ | Potency, µM (titrated, usually from 57.1 µM), most hits filed as inhibitors | 93% of 230 active | AID 743195
NNMT inh: blocks human NNMT methyltransferase. 10% of 120 active. NNMT MTase-Glo luminescence, SAH detection. AID 1645878. Potency, µM (titrated, usually from 57.1 µM), usual class: inhibitors. shares compounds with NTMT1 inhibitor
A number is an active result; . = inactive; ? = inconclusive; / = no result shown; ! = repeats disagree. Shown are actives, neighbours in structure and some others; about 4.5% of the full set was active somewhere. Unless noted, calls follow the shape of the dose curve; as a rule, active = well fitted curve in the direction sought with a large enough effect; inconclusive = small, poorly fitted or top-dose-only effect, or another doubt; inactive = no such curve, though single readings can be large; an effect the other way counts as inactive or inconclusive.

SMILES	NTMT1 inhibitor	HTT prom inh	HTT-AS promoter	SKOV3 invasion	GPR32 ag	USP2a K63	Casp6 counter	others
Cc1nc(-c2ccc(Cl)cc2)sc1CCNC(=O)c1ccc(C(F)(F)F)cc1	.	.	.	.	.	/	/
Cc1ccc(S(=O)(=O)Nc2ccccc2C(=O)Nc2nccs2)cc1	.	/	/	/	/	?	.
CC(C)c1cc(CNc2nc(Nc3cc(C4CC4)[nH]n3)cc(N3CCN(C)CC3)n2)on1	?	/	/	/	/	/	/	NNMT inh=.
CCn1cc(C(=O)NCc2ccccc2OC)c(=O)c2cc(S(=O)(=O)N3CCCCCC3)ccc21	.	.	.	.	.	/	/
COc1cccc(NC(=S)N2CCN(c3cccc(Cl)c3Cl)CC2)n1	?	/	/	/	/	/	/	Sfp qHTS opt=?;HM489 growth=?;Sfp PPTase gel=?;Sfp SAR2=5.8µM;HSD17B4 inh=.;ALDH1A1 inh=1.2µM
Cc1ccc(S(=O)(=O)Nc2cc(Cl)ccc2C(=O)Nc2nc(-c3ccccc3)cs2)cc1	27µM!	?	.	.	/	1.7µM	.
COc1ccc(CNC(=O)CN(c2cc(C)cc(C)c2)S(=O)(=O)c2c(C)[nH]c(=O)[nH]c2=O)cc1	.	.	.	.	.	/	/
COc1cccc(NC(=S)N2CCN(c3ccc4ccccc4n3)CC2)n1	.	/	/	/	/	/	/	Sfp qHTS opt=47µM;HM489 growth=?;Sfp PPTase gel=.;Sfp SAR2=36µM;HSD17B4 inh=27µM;ALDH1A1 inh=24µM
O=[S+]([O-])(Nc1nccs1)c1ccc(NCc2ccc(Cl)c(Cl)c2)cc1	.	/	/	/	/	/	/
CCc1cccc2sc(N3CCN(C(=O)C4CC4)CC3)nc12	.	?	.	.	.	/	/
COc1cccc(NC(=S)N2CCN(c3cc(Cl)cc(Cl)c3)CC2)n1	?	/	/	/	/	/	/	Sfp qHTS opt=?;HM489 growth=.;Sfp PPTase gel=?;Sfp inh gel=.;Sfp SAR2=?;hGST A1-1 inh=1.9µM;HSD17B4 inh=.;ALDH1A1 inh=8.6µM
Cc1ccc(S(=O)(=O)Nc2cnccc2C(=O)Nc2ccncc2)cc1	?	/	/	/	/	.	.
O=c1c2oc3ccccc3c2n(Cc2cccc(Cl)c2)c(=O)n1Cc1ccco1	.	?	.	.	.	/	/
Cc1ccc(S(=O)(=O)Nc2ccccc2C(=O)Nc2nc(-c3ccc(Cl)cc3)cs2)cc1	.	/	/	/	/	.	.
Cc1nc(SCc2ccc(Cl)cc2)c(C#N)c(C)c1Cl	.	.	.	.	.	/	/

Assay outcomes: PubChem BioAssay, National Center for Advancing Translational Sciences (NCATS)
